Out of some 5,500 compounds screened, about 2,000 (36%) were called active. About 18% were inconclusive and are not listed. Rule as the data show it: active = normalized growth mostly below about 0.91 (no sharp cut-off); inconclusive = no clear call, values can overlap the other calls; inactive = mostly above about 0.92. This is one part of the list.
Experiment: chemical genetic growth profiling, strain panel (AID 1159580);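 also: tested at 20 µM; growth read once vehicle control cultures reached saturation at 30 °C; 1 = growth at the plate median or of vehicle wells; lower values mean less growth of the strain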
Conditions: growth OD
[1] = S. cerevisiae deletion strains, locus YAL013W, strain DEP1, stronger effect = lower value
[2] = S. cerevisiae deletion strains, locus YBR229C, strain ROT2, stronger effect = lower value
[3] = S. cerevisiae deletion strains, locus YDL101C, strain DUN1, stronger effect = lower value
[4] = S. cerevisiae deletion strains, locus YDR150W, strain NUM1, stronger effect = lower value
[5] = S. cerevisiae deletion strains, locus YEL061C, strain CIN8, stronger effect = lower value
[6] = S. cerevisiae deletion strains, locus YGR078C, strain PAC10, stronger effect = lower value
[7] = S. cerevisiae deletion strains, locus YHR030C, strain SLT2, stronger effect = lower value
[8] = S. cerevisiae deletion strains, locus YJR043C, strain POL32, stronger effect = lower value
[9] = S. cerevisiae deletion strains, locus YJR075W, strain HOC1, stronger effect = lower value
[10] = S. cerevisiae deletion strains, locus YLR039C, strain RIC1, stronger effect = lower value
[11] = S. cerevisiae deletion strains, locus YLR262C, strain YPT6, stronger effect = lower value
[12] = S. cerevisiae deletion strains, locus YMR263W, strain SAP30, stronger effect = lower value
[13] = S. cerevisiae deletion strains, locus YMR307W, strain GAS1, stronger effect = lower value
[14] = S. cerevisiae deletion strains, locus YNL153C, strain GIM3, stronger effect = lower value
[15] = S. cerevisiae deletion strains, locus YNL322C, strain KRE1, stronger effect = lower value
[16] = S. cerevisiae deletion strains, locus YOL006C, strain TOP1, stronger effect = lower value
[17] = S. cerevisiae deletion strains, locus YPL055C, strain LGE1, stronger effect = lower value
[18] = S. cerevisiae deletion strains, locus YPL241C, strain CIN2, stronger effect = lower value

Measured: normalized growth

CCCCCCC(C)OC(=O)COc1cc(Cl)c(Cl)cc1Cl (stereo not drawn)
inactive: [1] 0.994 | S. cerevisiae deletion strains, locus YBR021W, strain FUR4, stronger effect = lower value 0.985 | [2] 1 | S. cerevisiae deletion strains, locus YCL029C, strain bik1, stronger effect = lower value 0.992 | S. cerevisiae deletion strains, locus YDL035C, strain GPR1, stronger effect = lower value 1 | S. cerevisiae deletion strains, locus YDL074C, strain BRE1, stronger effect = lower value 1 | [3] 1 | S. cerevisiae deletion strains, locus YDL134C, strain PPH21, stronger effect = lower value 1.01 | S. cerevisiae deletion strains, locus YDL185W, strain tfp1, stronger effect = lower value 0.995 | S. cerevisiae deletion strains, locus YDL192W, strain arf1, stronger effect = lower value 0.995 | S. cerevisiae deletion strains, locus YDR101C, strain arx1, stronger effect = lower value 0.993 | [4] 1 | S. cerevisiae deletion strains, locus YDR162C, strain NBP2, stronger effect = lower value 0.964 | S. cerevisiae deletion strains, locus YDR318W, strain mcm21, stronger effect = lower value 0.989 | S. cerevisiae deletion strains, locus YDR388W, stronger effect = lower value 0.992 | S. cerevisiae deletion strains, locus YDR502C, strain sam2, stronger effect = lower value 0.997 | [5] 1 | S. cerevisiae deletion strains, locus YER110C, stronger effect = lower value 0.993 | S. cerevisiae deletion strains, locus YER155C, strain BEM2, stronger effect = lower value 0.984 | S. cerevisiae deletion strains, locus YER167W, strain BCK2, stronger effect = lower value 0.995 | S. cerevisiae deletion strains, locus YGL078C, strain dbp3, stronger effect = lower value 0.985 | S. cerevisiae deletion strains, locus YGL086W, strain mad1, stronger effect = lower value 0.988 | S. cerevisiae deletion strains, locus YGL248W, strain PDE1, stronger effect = lower value 0.993 | [6] 0.995 | S. cerevisiae deletion strains, locus YGR135W, strain pre9, stronger effect = lower value 0.994 | S. cerevisiae deletion strains, locus YGR229C, strain SMI1, stronger effect = lower value 0.952 | S. cerevisiae deletion strains, locus YGR252W, strain gcn5, stronger effect = lower value 0.99 | [7] 0.978 | S. cerevisiae deletion strains, locus YHR079C, strain IRE1 (second series), stronger effect = lower value 0.986 | S. cerevisiae deletion strains, locus YHR094C, strain hxt1, stronger effect = lower value 0.983 | S. cerevisiae deletion strains, locus YHR129C, strain ARP1, stronger effect = lower value 1 | S. cerevisiae deletion strains, locus YHR200W, strain rpn10, stronger effect = lower value 0.987 | S. cerevisiae deletion strains, locus YIL066C, strain RNR3, stronger effect = lower value 0.975 | S. cerevisiae deletion strains, locus YIL073C, strain SPO22, stronger effect = lower value 0.948 | S. cerevisiae deletion strains, locus YIL125W, strain kgd1, stronger effect = lower value 0.988 | S. cerevisiae deletion strains, locus YIR030C, strain dcg1, stronger effect = lower value 0.983 | S. cerevisiae deletion strains, locus YJL095W, strain BCK1, stronger effect = lower value 0.997 | S. cerevisiae deletion strains, locus YJL134W, strain LCB3, stronger effect = lower value 1.01 | S. cerevisiae deletion strains, locus YJL168C, strain set2, stronger effect = lower value 0.988 | S. cerevisiae deletion strains, locus YJL187C, strain SWE1 (second series), stronger effect = lower value 0.997 | [8] 0.988 | [9] 1.01 | S. cerevisiae deletion strains, locus YKL009W, strain mrt4, stronger effect = lower value 1 | S. cerevisiae deletion strains, locus YKL068W, stronger effect = lower value 0.989 | S. cerevisiae deletion strains, locus YKL085W, strain MDH1 (second series), stronger effect = lower value 0.986 | S. cerevisiae deletion strains, locus YKL085W, strain MDH1, stronger effect = lower value 0.986 | S. cerevisiae deletion strains, locus YKL190W, strain CNB1, stronger effect = lower value 1 | S. cerevisiae deletion strains, locus YKR001C, strain vps1, stronger effect = lower value 0.996 | [10] 0.95 | S. cerevisiae deletion strains, locus YLR058C, strain SHM2, stronger effect = lower value 0.999 | S. cerevisiae deletion strains, locus YLR102C, strain apc9, stronger effect = lower value 0.998 | [11] 0.946 | S. cerevisiae deletion strains, locus YLR268W, strain sec22, stronger effect = lower value 0.99 | S. cerevisiae deletion strains, locus YLR330W, strain CHS5, stronger effect = lower value 1 | S. cerevisiae deletion strains, locus YLR342W, strain FKS1 (second series), stronger effect = lower value 1.05 | S. cerevisiae deletion strains, locus YLR371W, strain rom2, stronger effect = lower value 0.993 | S. cerevisiae deletion strains, locus YLR418C, strain cdc73, stronger effect = lower value 0.947 | S. cerevisiae deletion strains, locus YML016C, strain PPZ1, stronger effect = lower value 1.01 | S. cerevisiae deletion strains, locus YML032C, strain rad52, stronger effect = lower value 0.994 | S. cerevisiae deletion strains, locus YML124C, strain tub3, stronger effect = lower value 0.985 | S. cerevisiae deletion strains, locus YMR078C, strain ctf18, stronger effect = lower value 0.989 | S. cerevisiae deletion strains, locus YMR223W, strain ubp8, stronger effect = lower value 0.99 | [12] 1.01 | [13] 0.86 | S. cerevisiae deletion strains, locus YNL067W, strain RPL9B, stronger effect = lower value 0.994 | S. cerevisiae deletion strains, locus YNL128W, strain TEP1, stronger effect = lower value 0.995 | [14] 0.996 | S. cerevisiae deletion strains, locus YNL233W, strain BNI4, stronger effect = lower value 0.996 | S. cerevisiae deletion strains, locus YNL250W, strain rad50, stronger effect = lower value 0.982 | S. cerevisiae deletion strains, locus YNL271C, strain bni1, stronger effect = lower value 0.997 | S. cerevisiae deletion strains, locus YNL298W, strain CLA4, stronger effect = lower value 0.991 | S. cerevisiae deletion strains, locus YNL307C, strain MCK1, stronger effect = lower value 0.973 | [15] 1 | S. cerevisiae deletion strains, locus YNR052C, strain pop2, stronger effect = lower value 0.993 | [16] 0.963 | S. cerevisiae deletion strains, locus YOL012C, strain htz1 1.39 | S. cerevisiae deletion strains, locus YOL147C, strain pex11, stronger effect = lower value 0.984 | S. cerevisiae deletion strains, locus YOR061W, strain CKA2, stronger effect = lower value 1 | S. cerevisiae deletion strains, locus YOR069W, strain VPS5, stronger effect = lower value 1 | S. cerevisiae deletion strains, locus YOR136W, strain idh2, stronger effect = lower value 0.986 | S. cerevisiae deletion strains, locus YOR144C, strain elg1, stronger effect = lower value 0.986 | S. cerevisiae deletion strains, locus YOR184W, strain ser1, stronger effect = lower value 0.992 | S. cerevisiae deletion strains, locus YOR316C, strain cot1, stronger effect = lower value 0.994 | [17] 0.999 | [18] 0.999 | S. cerevisiae deletion strains, locus YPR119W, strain clb2, stronger effect = lower value 0.982 | S. cerevisiae deletion strains, locus YPR141C, strain kar3, stronger effect = lower value 0.997 | S. cerevisiae deletion strains, locus YPR163C, strain tif3, stronger effect = lower value 0.985 | S. cerevisiae deletion strains, locus YPR167C, strain met16, stronger effect = lower value 0.992 | S. cerevisiae deletion strains, strain wtn01, stronger effect = lower value 0.983 | S. cerevisiae strains, strain wild type, stronger effect = lower value 0.999

OC1(c2ccc(F)cc2)Cc2ccccc2C2=NCCN21 (stereo not drawn)
inactive: [1] 0.99 | [2] 0.987 | [3] 0.997 | [4] 0.932 | [5] 0.993 | [6] 0.98 | [7] 0.903 | S. cerevisiae deletion strains, locus YHR087W, strain rtc3, stronger effect = lower value 0.987 | S. cerevisiae deletion strains, locus YJL187C, strain SWE1, stronger effect = lower value 1.01 | [8] 1 | [9] 0.961 | [10] 0.975 | S. cerevisiae deletion strains, locus YLR058C, strain SHM2 (second series), stronger effect = lower value 0.983 | S. cerevisiae deletion strains, locus YLR085C, strain ARP6, stronger effect = lower value 0.954 | [11] 0.968 | S. cerevisiae deletion strains, locus YML094W, strain GIM5, stronger effect = lower value 0.982 | S. cerevisiae deletion strains, locus YMR219W, strain ESC1, stronger effect = lower value 0.998 | [12] 0.894 | [13] 0.925 | [14] 0.985 | S. cerevisiae deletion strains, locus YNL298W, strain CLA4 (second series), stronger effect = lower value 0.986 | [15] 0.992 | S. cerevisiae deletion strains, locus YNR030W, strain Alg12, stronger effect = lower value 0.98 | [16] 0.93 | [17] 0.866 | [18] 0.986 | S. cerevisiae deletion strains, locus YPR135W, strain CTF4, stronger effect = lower value 0.915

From PubChem BioAssay AID1159580 (chemical genetic matrix, 2015)
